PubChem BioAssay
A number with no mark means an inactive call. No rule for the calls is given here.

Biological target: Pantothenate synthetase (Mycobacterium tuberculosis (strain ATCC 25618 / H37Rv)) (UniProt P9WIL5)
Assay: Coupled enzyme confirmation of inhibitors against recombinant Mtb PanC (AID 375);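 also: 0% = full reaction with vehicle and 100% = no enzyme background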
Conditions: coupled enzyme assay; at 10 µM, hits give high values

Chain of Pantothenate synthetase (Mycobacterium tuberculosis (strain ATCC 25618 / H37Rv)) (P9WIL5 whole entry, looked up): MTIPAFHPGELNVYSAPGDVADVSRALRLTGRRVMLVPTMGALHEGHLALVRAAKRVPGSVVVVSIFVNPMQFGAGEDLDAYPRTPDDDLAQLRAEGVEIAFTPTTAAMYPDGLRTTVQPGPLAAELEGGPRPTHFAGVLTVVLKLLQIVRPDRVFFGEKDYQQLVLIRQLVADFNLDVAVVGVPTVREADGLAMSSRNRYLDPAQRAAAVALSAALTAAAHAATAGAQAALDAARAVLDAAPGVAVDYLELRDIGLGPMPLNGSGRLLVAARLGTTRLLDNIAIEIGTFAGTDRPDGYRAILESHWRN

Row | SMILES | inhibition
1 | Cc1ccc2c(c1)nnn2C1CCN(C(=O)NC23CC4CC(CC(C4)C2)C3)CC1 | 0%
2 | O=C1CC(N2CCC(C(=O)N3CCCCC3)CC2)C(=O)N1 (stereo unspecified) | 11%
3 | O=C1NC(c2cccnc2)C(C(=O)c2cccs2)C(O)(C(F)(F)F)N1 (stereo unspecified) | 6%
4 | O=C(Cn1cnc2ccccc2c1=O)NCCC(=O)N1CCN(c2ccccc2)CC1 | 0%
5 | COc1ccc(NC(=O)CSc2nnc(-c3ccncc3)n2CC2CCCO2)c(OC)c1 (stereo unspecified) | 4%
6 | CCn1c(SCC(=O)Nc2ccc(C(=O)OC)cc2)nnc1-c1cccs1 | 3%
7 | COCCN(CCOC)C(=O)c1sc2nc(-c3ccccc3)cn2c1C | 0%
8 | CCN(CC)CCOC(=O)C(c1ccccc1)c1ccccc1 | 0%
9 | O=C(O)CCC(=O)NC1CCCCC1NC(=O)CCC(=O)O (stereo unspecified) | 0%
10 | c1ccc2nc(-c3nc4ccccc4[nH]3)ccc2c1 | 0%
11 | COc1cccc2cc(C(=O)N3CCN(C45CC6CC(CC(C6)C4)C5)CC3)c(=O)oc12 | 1%
12 | CCN(C(=O)Cc1c(C(=O)O)[nH]c2ccccc12)c1cc(OC)ccc1OC | 0%
13 | CC(=O)SCC(=O)N=c1sc2cc(F)ccc2n1C | 0%
14 | COc1cc(C)nc(NS(=O)(=O)c2ccc(C)cc2)n1 | 5%
15 | COc1ccc2c(CC(=O)Nc3ccc(OC)c(NS(=O)(=O)c4ccc(F)cc4)c3)coc2c1 | 1%
16 | O=C1N[C@@H](Cc2cnc[nH]2)C(=O)N2CCC[C@@H]12 | 0%
